Inconclusive results are not listed. The source made the active and inactive calls. Unless noted, calls follow the shape of the dose curve; as a rule, active = well fitted curve in the direction sought with a large enough effect in the repeat runs; inconclusive = weak or mixed curves; inactive = no such curve, though single readings can be large; an effect the other way counts as inactive or inconclusive.
Legend:
[1] = qHTS assay to identify small molecule antagonists of the glucocorticoid receptor (GR) signaling pathway - cell viability counter screen (AID 720693); also: nearly all actives have a fitted effect of over 55% in size
[2] = qHTS assay for identifying genotoxic compounds that show differential cytotoxicity against isogenic chicken DT40 cell lines with known DNA damage response pathways - wild type cell line (AID 743012); also: nearly all actives have a fitted effect of over 60% in size; also: potency is read from the fitted curve at half-maximal effect
Outline: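 Cytotoxicity in repair-proficient parental chicken DT40 cells serves as the comparator for Rad54/Ku70- and Rev3-deficient lines. Cells were exposed to compounds for 40 h at 37 C/5% CO2, and ATP-based luminescence (CellTiter-Glo) measured viability.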

[3] = qHTS assay to identify small molecule antagonists of the androgen receptor (AR) signaling pathway - cell viability counter screen (AID 743033; also: nearly all actives have a fitted effect of over 45% in size)
[4] = biological target: Androgen receptor (Homo sapiens) (UniProt P10275); test: qHTS assay to identify small molecule antagonists of the androgen receptor (AR) signaling pathway (AID 743035; active = well fitted inhibition curve with a large enough effect in the signal ratio in the repeat runs, not every such curve was filed as active; the % refers to the signal ratio)
Outline: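 Steps: seed AR-UAS-bla GripTite HEK293 cells, incubate 4 h at 37C; pin in test compound, then add agonist R1881; incubate 16 h at 37C; add LiveBLAzer B/G FRET substrate, 2 h at room temperature; read fluorescence.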

[5] = biological target: Androgen receptor (Homo sapiens) (UniProt P10275); test: qHTS assay to identify small molecule agonists of the androgen receptor (AR) signaling pathway (AID 743036; active = well fitted activation curve with a large enough effect in the signal ratio in the repeat runs, with a control signal flat, not every such curve was filed as active; the % refers to the signal ratio)
Outline: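 In this Tox21 qHTS, 2,000 HEK293 AR-bla cells per well were incubated with compounds for 16 h at 37C and 5% CO2. Fluorescence intensity was recorded 2 h after adding LiveBLAzer B/G FRET substrate at room temperature.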

[6] = biological target: Androgen receptor (Homo sapiens) (UniProt P10275); test: qHTS assay to identify small molecule agonists of the androgen receptor (AR) signaling pathway using the MDA cell line (AID 743040; also: nearly all actives have a fitted effect of over 20% in size)
Outline: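 Cell-based luciferase reporter: MDA-kb2, MMTV promoter (AR + GR response elements). 16 h compound exposure at 37C; ONE-Glo, 30 min RT, luminescence.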

[7] = qHTS assay to identify small molecule antagonists of the androgen receptor (AR) signaling pathway using the MDA cell line - cell viability counter screen (AID 743041; also: nearly all actives have a fitted effect of over 45% in size; also: potency is read from the fitted curve at half-maximal effect)
Outline: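 In this qHTS counter assay, fluorescence intensity after CellTiter-Fluor addition indicated viability of MDA-kb2 AR-luc cells given compounds and R1881 for 16 h at 37C.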

[8] = biological target: Androgen receptor (Homo sapiens) (UniProt P10275); test: qHTS assay to identify small molecule antagonists of the androgen receptor (AR) signaling pathway using the MDA cell line (AID 743042; also: nearly all actives have a fitted effect of over 55% in size)
Outline: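 MDA-kb2 cells (human breast carcinoma, stably carrying an MMTV-luciferase reporter responsive to AR and GR) were plated at 3,000 cells/well and preincubated 5 hr at 37C, then given compound plus R1881 agonist for 16 h. ONE-Glo luminescence was read.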

[9] = qHTS assay to identify small molecule antagonists of the thyroid receptor (TR) signaling pathway - cell viability counter screen (AID 743064); also: nearly all actives have a fitted effect of over 50% in size; also: potency is read from the fitted curve at half-maximal effect
Outline: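 Counter screen for cytotoxicity: compound plus T3 (1 nM final) on GH3.TRE-Luc cells, 23.5 h at 37 °C, then fluorescence viability readout with CellTiter-Fluor.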

[10] = qHTS assay to identify small molecule antagonists of the thyroid receptor (TR) signaling pathway (AID 743065); also: nearly all actives have a fitted effect of over 55% in size; also: potency is read from the fitted curve at half-maximal effect
Outline: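 GH3.TRE-Luc rat pituitary cells carrying two TR response elements driving luciferase were plated for 4 h, given compound plus 1 nM T3 (final), and incubated 23.5 h at 37 C. ONE-Glo luminescence measured reporter inhibition; CellTiter-Fluor fluorescence tracked cytotoxicity.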

[11] = test system: thyroid hormone receptor (rat, GH3 cells); test: qHTS assay to identify small molecule agonists of the thyroid receptor (TR) signaling pathway (AID 743066; calls by dose curve)
[12] = qHTS assay to identify small molecule antagonists of the estrogen receptor alpha (ER-alpha) signaling pathway - cell viability counter screen (AID 743074; calls by dose curve;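 also: HEK293 cells carrying ER-alpha-UAS-bla reporter stimulated with 17beta-estradiol; nearly all actives have a fitted effect of over 45% in size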)
[13] = qHTS assay to identify small molecule antagonists of the estrogen receptor alpha (ER-alpha) signaling pathway using the BG1 cell line - cell viability counter screen (AID 743081);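 also: compound given together with 17beta-estradiol as the ER stimulus; series mostly up to about 70 µM; nearly all actives have a fitted effect of over 45% in size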
Aromatase (Homo sapiens) = Aromatase (Homo sapiens) (UniProt P11511); test: qHTS assay to identify aromatase inhibitors (AID 743083); also: series mostly up to about 70 µM; nearly all actives have a fitted effect of over 55% in size
[14] = qHTS assay for identifying genotoxic compounds that show differential cytotoxicity against isogenic chicken DT40 cell lines with known DNA damage response pathways - Rev3 mutant cell line (AID 743014); also: nearly all actives have a fitted effect of over 55% in size; also: potency is read from the fitted curve at half-maximal effect
[15] = qHTS assay for identifying genotoxic compounds that show differential cytotoxicity against isogenic chicken DT40 cell lines with known DNA damage response pathways - Rad54/Ku70 mutant cell line (AID 743015); also: nearly all actives have a fitted effect of over 60% in size; also: potency is read from the fitted curve at half-maximal effect
[16] = biological target: Estrogen receptor (Homo sapiens) (UniProt P03372); test: qHTS assay to identify small molecule antagonists of the estrogen receptor alpha (ER-alpha) signaling pathway (AID 743069; active = well fitted curve in the direction sought with a large enough effect in the signal ratio in the repeat runs, not every such curve was filed as active; the % refers to the signal ratio)
Outline: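 A 17beta-estradiol challenge was applied right after compound transfer to ER-alpha-UAS-bla HEK293 cells previously kept in charcoal-stripped serum. Plates stood 18 hr at 37C and 5% CO2; fluorescence was read following 2 hr FRET substrate loading at room temperature.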

[17] = biological target: Estrogen receptor (Homo sapiens) (UniProt P03372); test: qHTS assay to identify small molecule agonists of the estrogen receptor alpha (ER-alpha) signaling pathway (AID 743075; calls by dose curve;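 also: HEK293 GripTite cells with ER-alpha and UAS-driven beta-lactamase reporter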)
[18] = biological target: Estrogen receptor (Homo sapiens) (UniProt P03372); test: qHTS assay to identify small molecule agonists of the estrogen receptor alpha (ER-alpha) signaling pathway using the BG1 cell line (AID 743079); also: nearly all actives have a fitted effect of over 20% in size
[19] = qHTS assay to identify small molecule antagonists of the estrogen receptor alpha (ER-alpha) signaling pathway using the BG1 cell line (AID 743080; calls by dose curve; also: series mostly up to about 70 µM; nearly all actives have a fitted effect of over 25% in size)
Outline: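 Antagonist mode: compounds in DMSO were pinned onto BG1-Luc-4E2 cells alongside 17beta-estradiol agonist, incubated 21.5 h, and ERE-driven luciferase measured with ONE-Glo. Cytotoxicity was multiplexed using CellTiter-Fluor fluorescence.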

Measured: Potency

Sequence of Aromatase (Homo sapiens) (P11511 whole entry, looked up): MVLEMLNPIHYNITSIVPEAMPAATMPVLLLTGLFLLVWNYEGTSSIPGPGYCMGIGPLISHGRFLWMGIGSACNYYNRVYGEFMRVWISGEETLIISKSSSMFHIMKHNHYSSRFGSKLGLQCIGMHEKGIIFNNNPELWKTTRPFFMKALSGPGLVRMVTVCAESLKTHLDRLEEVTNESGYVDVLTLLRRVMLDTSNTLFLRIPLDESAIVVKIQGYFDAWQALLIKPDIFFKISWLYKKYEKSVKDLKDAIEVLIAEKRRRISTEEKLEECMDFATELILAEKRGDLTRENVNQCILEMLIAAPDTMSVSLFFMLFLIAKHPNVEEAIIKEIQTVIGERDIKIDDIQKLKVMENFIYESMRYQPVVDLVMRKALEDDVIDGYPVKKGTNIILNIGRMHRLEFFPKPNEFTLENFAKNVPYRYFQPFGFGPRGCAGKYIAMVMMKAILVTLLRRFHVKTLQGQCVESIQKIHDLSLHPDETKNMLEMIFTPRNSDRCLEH
Sequence of Estrogen receptor (Homo sapiens) (P03372 whole entry, looked up): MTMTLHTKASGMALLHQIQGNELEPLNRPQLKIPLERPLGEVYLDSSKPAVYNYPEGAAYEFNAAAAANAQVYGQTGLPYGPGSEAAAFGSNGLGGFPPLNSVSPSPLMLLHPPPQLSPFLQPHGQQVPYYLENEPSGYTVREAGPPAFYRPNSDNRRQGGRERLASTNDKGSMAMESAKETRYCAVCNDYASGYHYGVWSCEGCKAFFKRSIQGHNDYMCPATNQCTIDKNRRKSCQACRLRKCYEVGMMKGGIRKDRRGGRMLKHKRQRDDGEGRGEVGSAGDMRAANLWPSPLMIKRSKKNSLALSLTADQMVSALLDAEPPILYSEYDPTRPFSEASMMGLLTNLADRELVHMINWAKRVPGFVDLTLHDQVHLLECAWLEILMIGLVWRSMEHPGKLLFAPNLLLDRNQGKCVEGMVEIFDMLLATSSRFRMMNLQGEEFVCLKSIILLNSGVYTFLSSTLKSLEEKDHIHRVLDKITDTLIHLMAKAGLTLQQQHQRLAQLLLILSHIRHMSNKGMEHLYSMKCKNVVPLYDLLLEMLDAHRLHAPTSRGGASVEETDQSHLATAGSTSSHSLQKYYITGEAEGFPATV
Sequence of Androgen receptor (Homo sapiens) (P10275 whole entry, looked up): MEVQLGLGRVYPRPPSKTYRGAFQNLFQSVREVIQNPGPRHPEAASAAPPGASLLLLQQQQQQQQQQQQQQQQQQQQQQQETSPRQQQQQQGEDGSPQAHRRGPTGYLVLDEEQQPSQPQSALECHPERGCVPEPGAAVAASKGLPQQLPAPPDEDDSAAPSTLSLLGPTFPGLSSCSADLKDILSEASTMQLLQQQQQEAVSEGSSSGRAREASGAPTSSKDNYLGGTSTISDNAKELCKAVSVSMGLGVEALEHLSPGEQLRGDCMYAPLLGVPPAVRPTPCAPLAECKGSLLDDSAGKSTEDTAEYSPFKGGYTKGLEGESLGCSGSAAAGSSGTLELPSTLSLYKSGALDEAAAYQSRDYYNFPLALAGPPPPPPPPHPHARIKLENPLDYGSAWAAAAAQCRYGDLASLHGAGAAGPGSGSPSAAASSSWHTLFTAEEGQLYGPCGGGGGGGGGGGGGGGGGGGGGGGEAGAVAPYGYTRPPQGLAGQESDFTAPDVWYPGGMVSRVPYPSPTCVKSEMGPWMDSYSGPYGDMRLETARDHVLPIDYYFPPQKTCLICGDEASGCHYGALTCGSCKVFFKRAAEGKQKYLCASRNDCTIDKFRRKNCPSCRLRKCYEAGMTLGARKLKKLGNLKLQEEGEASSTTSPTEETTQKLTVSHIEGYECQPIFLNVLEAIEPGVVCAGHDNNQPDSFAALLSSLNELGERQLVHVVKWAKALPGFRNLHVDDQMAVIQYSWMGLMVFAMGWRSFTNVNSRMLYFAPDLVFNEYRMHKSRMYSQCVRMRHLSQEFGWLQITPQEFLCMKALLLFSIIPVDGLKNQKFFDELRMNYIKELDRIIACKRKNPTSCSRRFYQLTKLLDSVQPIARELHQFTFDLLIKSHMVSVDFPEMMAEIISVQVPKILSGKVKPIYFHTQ

C=COCCOCCOCCOC=C
not listed: [14] | [15] | [16] | [17] | [18] | [19]
inactive: all other assays above

C=C(C)C1CCC(C)(O)CC1 (centres undefined)
not listed: [2]
inactive: all other assays above

CC(=O)Nc1ccc(S(=O)(=O)Cl)cc1
inactive: [1] | [2] | [15] | [3] | [7] | [9] | [10] | [11] | [12] | [13] | Aromatase (Homo sapiens)

Cc1cc(Cl)c(C)cc1Cl
not listed: [2] | [4] | [10] | [11] | [16] | [17] | [18] | [19]
inactive: all other assays above

CC(COC(C)(C)C)OCCCO (centres undefined)
inactive: [1] | [2] | [15] | [3] | [7] | [9] | [10] | [12] | [13] | Aromatase (Homo sapiens)

CC(C)CCCCOC(=O)c1ccccc1C(=O)OCCCCC(C)C
inactive: [1] | [2] | [15] | [3] | [7] | [10] | [11] | [12] | [13] | Aromatase (Homo sapiens)

O=C1c2ccccc2C(=O)C1c1ccccc1
not listed: [2] | [4] | [5] | [6] | [8]
inactive: all other assays above

O=C(CCN1CCN(CCO)CC1)N1c2ccccc2Sc2ccc(C(F)(F)F)cc21
active: [14] 29.8 µM | [15] 29.8 µM | [9] 13.3 µM | [10] 21.1 µM
not listed: [2] | [12] | [13]
inactive: all other assays above

CC[C@H](C)C(=O)O[C@H]1C[C@H](O)C=C2C=C[C@H](C)[C@H](CC[C@@H](O)C[C@@H](O)CC(=O)O)[C@H]21
not listed: [4] | [5] | [6] | [8] | [14] | [15]
inactive: all other assays above

C=C(C)C(=O)OCC(C)(C)COC(=O)C(=C)C
not listed: [2] | [4] | [5] | [6] | [8]
inactive: all other assays above

CC(CN)CC(C)(C)CCN (centres undefined)
inactive: [1] | [3] | [9] | [10] | [11] | [12] | [13] | Aromatase (Homo sapiens)
active: [2] 44.4 µM | [15] 44.4 µM | [7] 6.27 µM

COc1cc(N)ccc1C
inactive: [1] | [2] | [15] | [3] | [7] | [10] | [11] | [12] | [13]

C=Cc1ccccn1
inactive: [1] | [2] | [15] | [3] | [7] | [9] | [10] | [11] | [13] | Aromatase (Homo sapiens)

CNS(=O)(=O)CCc1ccc2[nH]cc(C3CCN(C)CC3)c2c1
not listed: [4] | [5] | [6] | [8] | [9] | [12] | [14]
inactive: all other assays above

CCOC(=O)c1ncn2c1CN(C)C(=O)c1cc(F)ccc1-2
not listed: [2]
inactive: all other assays above

Cc1cccc(C)c1NC(=O)c1ccccc1C(=O)O
not listed: [2] | [18]
inactive: all other assays above

O=C1c2cccc3c2[C@H](CCC3)CN1[C@@H]1CN2CCC1CC2
inactive: [1] | [11] | [12] | [17] | [18] | Aromatase (Homo sapiens)
active: [2] 11.9 µM | [15] 23.7 µM | [9] 23.7 µM | [10] 18.8 µM

C=C(C)C(=O)OCCNC(C)(C)C
inactive: [1] | [2] | [15] | [3] | [7] | [9] | [12] | [13] | Aromatase (Homo sapiens)

CCC(CC)CO
not listed: [2] | [5]
inactive: all other assays above

From PubChem BioAssay (Tox21)
